PubChem BioAssay
Activity calls are given as the source filed them.

Columns and labels:
[1] = test system: Plasmodium falciparum Sir2 (PF13_0152, Sir2A); experiment: pfSir2 binders on small-molecule microarrays, primary screen, biochemical, small-molecule microarray, 635 nm fluorescence (AID 1098); conditions: small-molecule microarray binding, fluorescence 635 nm; higher = more signal;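 note: score merges spot fluorescence intensity with its signal-to-noise ratio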
[2] = small-molecule microarray binders of probe aDKK1, primary screen, biochemical, biotinylated probe, 635/667 nm fluorescence (AID 1099); conditions: higher = more signal;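 note: score merges 667nm spot fluorescence with signal to noise across triplicate slides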
[3] = small-molecule microarray binders of probe aCHRDL2, primary screen, biochemical, biotinylated probe, 635/667 nm fluorescence (AID 1100); conditions: higher = more signal
[4] = splicing luciferase reporter signal modulators, primary screen, spliceosome inhibition project, cell-based, HEK293, splice +/- reporter (AID 1101); conditions: luminescence, 24 h, higher = more signal, called active from +8 up or from −8 down;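 note: HEK293 cells carrying a splicing-competent luciferase reporter gene; test concentration not given here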
[5] = target: Fibroblast growth factor 10 (Homo sapiens) (UniProt O15520); experiment: FGF10 binders on small-molecule microarrays, primary screen, biochemical, small-molecule microarray, 635 nm fluorescence (AID 1102); conditions: FGF10 binding, fluorescence 635 nm, higher = more signal
[6] = test system: glycogen synthase kinase-3 (GSK3A per assay name; protocol says GSK3B); experiment: GSK3 binders on small-molecule microarrays, primary screen, biochemical, small-molecule microarray, 635 nm fluorescence, GSK3A (AID 1103); conditions: small-molecule microarray binding, fluorescence 635 nm; higher = more signal; note: the record names both GSK3A and GSK3B
[7] = target: Epidermal growth factor receptor (Homo sapiens) (UniProt P00533); experiment: EGFR binders on small-molecule microarrays, primary screen, biochemical, small-molecule microarray, 635 nm fluorescence (AID 1104); conditions: EGFR binding, higher = more signal;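 note: score merges 667 nm emission intensity with spot signal to noise over triplicate slides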
[8] = target: Follistatin-related protein 3 (Homo sapiens) (UniProt O95633); experiment: FSTL3 binders on small-molecule microarrays, primary screen, biochemical, small-molecule microarray, 635 nm fluorescence (AID 1105); conditions: FSTL3 binding, higher = more signal;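 note: score merges emission near 667 nm and signal to noise per printed spot across three slides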
[9] = target: Dickkopf-related protein 1 (Homo sapiens) (UniProt O94907); experiment: DKK1 binders on small-molecule microarrays, primary screen, biochemical, small-molecule microarray, 635 nm fluorescence scan (AID 1106); conditions: DKK1 binding, higher = more signal;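 note: score merges emission near 667 nm with signal to noise over three replicate slides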
[10] = test system: Inhibin beta A chain (activin A); experiment: INHBA (activin A) binders on microarrays, primary screen, biochemical, small-molecule microarray, 635 nm fluorescence scan (AID 1107); conditions: small-molecule microarray binding, higher = more signal;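 note: mouse activin A protein probed at 4.33 µg/mL on printed slides; score merges bound-protein fluorescence near 667 nm with spot signal-to-noise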
[11] = test system: Human papillomavirus type 1a protein E7 (residues 44-93); experiment: HPV1a E7 fragment binders on microarrays, primary screen, biochemical, small-molecule microarray, residues 44-93, 635 nm fluorescence (AID 1108); conditions: small-molecule microarray binding, fluorescence 635 nm; higher = more signal;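 note: E7 fragment applied at 1 µg/mL in TBST for 1 h at 4 C; score combines spot fluorescence with its signal to noise ratio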
[12] = modulators of HCV replicon luciferase signal, primary screen, HCV replication inhibitor project, Huh7 cells, luciferase reporter (AID 1109); conditions: 48 h, higher = more signal;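 note: huh7 hepatoma cells harbouring a luciferase neomycin HCV replicon reporter; luciferase luminescence as measure of HCV replicon replication; test concentration not given here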
[13] = target: Left-right determination factor 2 (Homo sapiens) (UniProt O00292); experiment: LEFTY2 binders on small-molecule microarrays, primary screen, biochemical, small-molecule microarray, 635 nm fluorescence scan (AID 1110); conditions: LEFTY2 binding, higher = more signal
[14] = target: Calmodulin-1 (Homo sapiens) (UniProt P0DP23); experiment: CALM1 binders on microarrays, EGTA buffer, profiling panel, biochemical, small-molecule microarray, Cy5-labelled CALM1 (AID 1111); conditions: Cy5-CALM1 binding fluorescence, higher = more signal;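 note: labelled calmodulin applied in Tris saline Tween buffer holding calcium plus EGTA and DTT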
[15] = target: Calmodulin-1 (Homo sapiens) (UniProt P0DP23); experiment: calcium-bound CALM1 binders on microarrays, profiling panel, artefact control for SMM control-protein annotation, biochemical, small-molecule microarray, Cy5-labelled CALM1, plus calcium (AID 1112); conditions: Cy5-CALM1 binding fluorescence, higher = more signal;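 note: score merges spot fluorescence with signal to noise from triplicate slides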
[16] = small-molecule microarray binders of probe aWnt5a, primary screen, biochemical, biotinylated probe, 635/667 nm fluorescence (AID 1113); conditions: higher = more signal;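 note: score merges 667 nm fluorescence intensity with signal-to-noise per printed feature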
[17] = small-molecule microarray binders of probe aShh, primary screen, biochemical, biotinylated probe, 635/667 nm fluorescence (AID 1114); conditions: higher = more signal;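 note: probe is biotin-labelled aShh protein from a stem cell growth factor screen; measures binding of labelled protein to compounds printed on the slide; score merges feature fluorescence at 667 nm with signal-to-noise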
[18] = small-molecule microarray binders of probe aNog, primary screen, biochemical, biotinylated probe, 635/667 nm fluorescence (AID 1115); conditions: higher = more signal;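 note: probe is biotinylated aNog protein used at 0.15 µg/mL for 1 h at 4 C; z-score combines 667 nm fluorescence of each spot with its signal to noise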
[19] = target: Torsin-1A-interacting protein 1 (Homo sapiens) (UniProt Q5JTV8); experiment: LAP1 binders from COS7 cell lysate, primary screen, small-molecule microarray, 635/667 nm fluorescence (AID 1116); conditions: COS7-hLAP1 lysate binding, 635 nm fluorescence, higher = more signal
[20] = target: Alpha-bungarotoxin (Bungarus multicinctus) (UniProt P60615); experiment: alpha-bungarotoxin binders on microarray, profiling panel, artefact control for SMM control protein annotation, biochemical, small-molecule microarray, Alexa647 label, 635/667 nm fluorescence (AID 1117); conditions: alpha-BTX-A647 binding fluorescence, higher = more signal
Alpha-bungarotoxin (Bungarus multicinctus), sequence (P60615 whole entry, looked up): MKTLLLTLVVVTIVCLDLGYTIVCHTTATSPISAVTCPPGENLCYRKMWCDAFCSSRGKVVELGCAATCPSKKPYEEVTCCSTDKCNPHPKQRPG

Epidermal growth factor receptor (Homo sapiens), sequence (P00533 whole entry, looked up): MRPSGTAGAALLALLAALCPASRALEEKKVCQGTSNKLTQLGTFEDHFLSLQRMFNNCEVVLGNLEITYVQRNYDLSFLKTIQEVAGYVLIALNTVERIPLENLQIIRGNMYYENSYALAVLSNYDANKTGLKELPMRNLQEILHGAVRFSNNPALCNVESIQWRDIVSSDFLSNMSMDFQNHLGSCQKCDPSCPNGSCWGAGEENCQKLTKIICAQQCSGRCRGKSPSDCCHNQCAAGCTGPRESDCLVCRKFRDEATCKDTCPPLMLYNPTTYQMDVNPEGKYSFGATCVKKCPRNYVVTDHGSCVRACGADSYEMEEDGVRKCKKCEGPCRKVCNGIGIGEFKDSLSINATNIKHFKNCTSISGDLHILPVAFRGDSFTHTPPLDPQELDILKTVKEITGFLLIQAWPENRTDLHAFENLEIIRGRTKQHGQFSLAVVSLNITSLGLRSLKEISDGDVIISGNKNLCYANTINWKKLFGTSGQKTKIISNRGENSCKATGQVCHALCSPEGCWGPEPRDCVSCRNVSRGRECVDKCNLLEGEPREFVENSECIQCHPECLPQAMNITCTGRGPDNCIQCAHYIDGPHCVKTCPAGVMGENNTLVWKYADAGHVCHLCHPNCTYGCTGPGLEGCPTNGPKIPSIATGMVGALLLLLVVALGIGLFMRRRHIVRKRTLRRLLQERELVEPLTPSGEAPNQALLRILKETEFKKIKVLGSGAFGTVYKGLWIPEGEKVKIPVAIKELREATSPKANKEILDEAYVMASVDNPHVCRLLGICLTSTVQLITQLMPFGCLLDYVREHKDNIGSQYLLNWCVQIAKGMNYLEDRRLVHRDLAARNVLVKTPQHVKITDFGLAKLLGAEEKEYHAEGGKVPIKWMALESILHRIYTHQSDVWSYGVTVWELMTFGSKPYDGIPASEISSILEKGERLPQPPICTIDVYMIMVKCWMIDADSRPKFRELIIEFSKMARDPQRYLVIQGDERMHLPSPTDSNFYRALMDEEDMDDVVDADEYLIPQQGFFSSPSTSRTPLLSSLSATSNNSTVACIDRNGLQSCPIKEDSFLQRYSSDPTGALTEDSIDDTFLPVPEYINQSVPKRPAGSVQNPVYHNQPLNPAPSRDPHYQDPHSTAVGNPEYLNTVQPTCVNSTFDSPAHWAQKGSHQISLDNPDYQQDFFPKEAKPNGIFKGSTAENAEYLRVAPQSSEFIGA
Fibroblast growth factor 10 (Homo sapiens), sequence (O15520 whole entry, looked up): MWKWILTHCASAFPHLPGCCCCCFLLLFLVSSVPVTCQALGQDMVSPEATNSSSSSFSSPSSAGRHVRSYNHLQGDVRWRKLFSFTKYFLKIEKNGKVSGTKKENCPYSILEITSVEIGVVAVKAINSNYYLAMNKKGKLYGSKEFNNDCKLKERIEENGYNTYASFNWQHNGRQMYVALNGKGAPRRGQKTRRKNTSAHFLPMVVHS
Torsin-1A-interacting protein 1 (Homo sapiens), sequence (Q5JTV8 whole entry, looked up): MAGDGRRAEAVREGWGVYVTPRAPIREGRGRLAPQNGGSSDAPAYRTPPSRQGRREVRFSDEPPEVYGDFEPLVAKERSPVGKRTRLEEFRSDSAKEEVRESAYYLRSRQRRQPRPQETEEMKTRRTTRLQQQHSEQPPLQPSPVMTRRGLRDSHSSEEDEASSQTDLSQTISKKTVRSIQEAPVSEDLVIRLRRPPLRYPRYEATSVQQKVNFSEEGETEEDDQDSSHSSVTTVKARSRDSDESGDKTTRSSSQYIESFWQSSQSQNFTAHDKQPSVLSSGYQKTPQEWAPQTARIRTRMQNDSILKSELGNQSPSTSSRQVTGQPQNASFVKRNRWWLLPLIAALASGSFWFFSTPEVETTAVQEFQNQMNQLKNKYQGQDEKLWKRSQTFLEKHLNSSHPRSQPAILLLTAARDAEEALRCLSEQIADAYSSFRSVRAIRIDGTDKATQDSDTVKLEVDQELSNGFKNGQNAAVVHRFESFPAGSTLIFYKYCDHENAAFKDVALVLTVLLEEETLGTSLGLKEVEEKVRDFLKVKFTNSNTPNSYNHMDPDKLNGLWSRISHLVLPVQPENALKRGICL
Follistatin-related protein 3 (Homo sapiens), sequence (O95633 whole entry, looked up): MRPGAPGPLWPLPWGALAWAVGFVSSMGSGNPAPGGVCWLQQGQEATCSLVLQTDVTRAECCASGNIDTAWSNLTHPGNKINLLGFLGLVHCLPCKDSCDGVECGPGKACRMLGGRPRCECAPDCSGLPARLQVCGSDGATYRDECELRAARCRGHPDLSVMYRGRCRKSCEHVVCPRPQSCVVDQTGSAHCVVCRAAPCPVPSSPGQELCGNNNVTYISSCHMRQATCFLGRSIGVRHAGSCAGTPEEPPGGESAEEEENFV
Dickkopf-related protein 1 (Homo sapiens), sequence (O94907 whole entry, looked up): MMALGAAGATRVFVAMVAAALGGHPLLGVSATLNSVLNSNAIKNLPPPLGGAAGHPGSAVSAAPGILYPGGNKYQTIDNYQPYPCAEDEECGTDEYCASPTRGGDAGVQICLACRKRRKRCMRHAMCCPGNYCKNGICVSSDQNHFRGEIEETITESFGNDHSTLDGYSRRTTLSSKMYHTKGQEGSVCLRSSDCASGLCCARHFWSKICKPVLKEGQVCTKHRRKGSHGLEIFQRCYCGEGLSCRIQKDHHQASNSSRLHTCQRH
Left-right determination factor 2 (Homo sapiens), sequence (O00292 whole entry, looked up): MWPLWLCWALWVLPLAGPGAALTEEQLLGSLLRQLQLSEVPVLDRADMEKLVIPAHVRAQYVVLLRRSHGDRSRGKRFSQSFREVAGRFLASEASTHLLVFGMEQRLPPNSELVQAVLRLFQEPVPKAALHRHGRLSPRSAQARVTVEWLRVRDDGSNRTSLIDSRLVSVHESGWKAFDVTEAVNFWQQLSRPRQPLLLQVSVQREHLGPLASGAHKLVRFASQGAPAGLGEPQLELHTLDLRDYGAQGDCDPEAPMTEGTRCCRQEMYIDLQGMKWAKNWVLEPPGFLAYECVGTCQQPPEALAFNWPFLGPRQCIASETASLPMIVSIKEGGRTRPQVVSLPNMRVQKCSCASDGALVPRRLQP

Structure (SMILES)	composite z-score [1]	composite z-score [2]	composite z-score [3]	z-score [4]	composite z-score [5]	composite z-score [6]	composite z-score [7]	composite z-score [8]	composite z-score [9]	composite z-score [10]	composite z-score [11]	z-score [12]	composite z-score [13]	composite z-score [14]	composite z-score [15]	composite z-score [16]	composite z-score [17]	composite z-score [18]	composite z-score [19]	composite z-score [20]
C=C(COC)C(=O)CC[C@H](OC(=O)c1ccccc1-c1ccccc1C(=O)O)c1ccc(OCCO)cc1	1.53	-0.203	0.0518	0.287 (inactive)	1.35	0.667	-0.237	1.05	0.701	1.1	0.701	-1.06	0.419	0.0421	-0.774	-0.148	0.351	0.229	3.05	1.16
OCc1ccc(-c2cc[n+](Cc3cccc(OC(F)(F)F)c3)cc2)cc1	0.802	0.44	0.854	1.36 (inactive)	0.981	0.869	1.33	1.48	1.56	1.93	1.19	0.717	1.36	-0.245	-0.196	-0.0006	-0.0146	0.425	1.08	1.9
OCCCC1=CC(c2cccs2)N(Cc2cccc(OC(F)(F)F)c2)CC1 (stereo not given)	1.32	-0.14	-0.138	-0.733 (inactive)	-0.566	-0.729	-0.547	-0.537	-0.015	0.756	-0.571	-2.1	-0.0424	-0.957	0.639	-0.13	-0.221	1.41	-0.0673	-0.0302
CC(C)CN1C(=O)[C@@]2(Cc3ccccc31)c1ccccc1C(=O)N(Cc1ccccc1)[C@H]2c1ccc(CO)cc1	-0.743	0.236	0.514	-0.489 (inactive)	-0.701	-0.776	-0.636	0.554	-0.952	-0.298	-0.587	0.15	-0.757	-0.361	-0.195	-0.096	-0.206	-0.175	-0.845	-0.0612
C=C(C(=O)CC[C@H](OC(=O)c1cccnc1)c1ccc(OCCO)cc1)C(C)C	1.56	-0.175	-0.049	1.77 (inactive)	1.34	-0.0404	0.0365	0.721	-0.17	0.958	1.33	-3.29	0.242	0.098	-1.01	-0.0704	-0.142	-0.196	1.68	1.11
COc1ccc(C(=O)Nc2ccc(CN3C(=O)[C@@]4(O[C@@H](CC(=O)N5Cc6ccccc6C[C@H]5CO)[C@H]([Si](C)(C)c5ccc(OC)cc5)[C@H]4C)c4ccccc43)cc2)cc1	1.33	-0.351	-0.342	-1.29 (inactive)	1.01	0.81	1.05	1.19	0.628	0.673	1.1	-3.84	0.804	0.0063	-0.613	-0.119	0.0121	-0.24	1.21	1.3
COC(=O)[C@@]1(Cc2ccccc2)[C@H]2c3cc(C(=O)N(C)C)n(Cc4ccccn4)c3C[C@H]2CN1C(=O)c1ccccc1	1.57	1.44	1.37	-1.58 (inactive)	0.548	0.225	-0.805	0.155	-1.09	0.46	-0.271	-0.903	-0.0545	1.92	1.35	0.241	-0.0849	0.85	1.77	0.94
COCCOC(=O)N1C(=O)[C@@]2(c3cc(C#CC4(O)CCCCCC4)ccc31)[C@H](C(=O)N1CCc3cc(OC)c(OC)cc3C1)[C@H]1C(=O)O[C@H](c3ccccc3)[C@H](c3ccccc3)N1[C@@H]2c1ccccc1OCCO	0.517	0.836	0.173	-0.461 (inactive)	0.96	1.3	0.887	1.42	1.69	0.701	1.04	-2.18	1.17	1.02	-0.386	0.205	0.261	0.0158	0.447	1.46
CN(C)CCCNC(=O)[C@@]1(Cc2ccccc2I)c2ccccc2C(=O)N(Cc2ccccc2Cl)[C@H]1c1ccc(CO)cc1	1.56	0.94	1.33	-3.68 (inactive)	0.247	0.122	-1.4	-0.509	-0.83	1.03	-0.93	-3.47	-1.3	1.48	0.775	0.157	-0.12	-0.784	0.461	1.27
CCOC(=O)C[C@H]1[C@H](OC(=O)c2ccc(C(=O)c3ccccc3)cc2)[C@@H](NC(=O)C2CCCCC2)c2cc(OCCCO)ccc2N1C(=O)Cc1ccc(OC)cc1	0.331	0.765	0.7	0.0309 (inactive)	0.547	0.328	0.285	0.459	0.0351	0.666	0.773	-1.96	0.0258	1.13	0.304	-0.0907	-0.0769	-0.0597	0.602	0.237
COc1ccc([Si](C)(C)[C@@H]2[C@@H](CCO)O[C@]3(C(=O)N(Cc4cccc(N5C(=O)COc6ccccc65)c4)c4ccccc43)[C@H]2C)cc1	1.35	0.0985	0.298	-1.54 (inactive)	0.247	-0.233	-0.0851	-0.225	-0.466	-0.496	0.467	-4.83	-0.382	1.06	0.728	-0.063	0.0048	-0.167	-0.028	0.748
